GSTO1 inh = blocks human GSTO1 in RBBP9 counter-screen | P78417 | recombinant GSTO1, activity-based probe fluorescence polarization | inhibition, % at 5.96 µM | hit rate 1.1% among 300,000 | AID 1974;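 active = inhibition above the campaign mean inhibition plus 3 SD, cut at about 35% in these data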;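 note: 0% = GSTO1-1 with DMSO and 100% = wells lacking GSTO1-1 enzyme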
Target sequence (P78417 whole entry, looked up): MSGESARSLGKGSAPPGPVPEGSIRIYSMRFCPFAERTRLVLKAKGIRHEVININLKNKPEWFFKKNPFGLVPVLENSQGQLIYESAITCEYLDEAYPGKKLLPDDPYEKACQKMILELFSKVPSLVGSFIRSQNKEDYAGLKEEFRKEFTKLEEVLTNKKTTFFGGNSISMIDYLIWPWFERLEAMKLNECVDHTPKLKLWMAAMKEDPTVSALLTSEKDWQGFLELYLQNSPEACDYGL
PAD4 inh = inhibitors of human PAD4; Q9UM07; recombinant PAD4, RCA probe fluorescence polarization; inhibition, % at 6.36 µM; hit rate 0.41% among 330,000; AID 485272;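 active = percent inhibition above a cutoff equal to the mean of all tested compounds plus 3 SD, cut at about 15% in these data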;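 note: 0% = PAD4 with RCA probe and DMSO and 100% = probe without PAD4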
Fam108B counter = Fam108B inhibition, counter-screen for RBBP9 inhibitors; recombinant Fam108B, FP-Rh probe fluorescence polarization; inhibition, % at 9.51 µM; hit rate 0.33% among 300,000;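 active = inhibition above the screen mean inhibition plus 3 SD, computed separately per campaign, cut at about 18% in these data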;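 note: inhibitors lower polarization as less probe binds the enzyme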
pPAFAH FP inh = inhibitors of human plasma PAF acetylhydrolase (pPAFAH). inhibition, % at 3.39 µM. hit rate 1.5% among 330,000. recombinant pPAFAH, FP-rhodamine probe fluorescence polarization. Q13093;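 active = inhibition above the mean inhibition across the screen plus 3 SD, cut at about 25% in these data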;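 note: inhibitors block binding of the rhodamine activity-based probe so polarization drops; 0% = enzyme with DMSO and 100% = wells lacking pPAFAH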
PME-1 inh = PME-1 (human) inhibition. Q9Y570. hit rate 0.53% among 320,000. AID 2130. recombinant PME-1, FP-Rh probe fluorescence polarization. inhibition, % at 5.9 µM;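 active = inhibition above the campaign mean of all compounds plus 3 SD, cut at about 26% in these data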;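 note: competitive labeling of PME-1 active site by serine hydrolase directed probe; 0% = PME-1 with DMSO and 100% = wells lacking PME-1 enzyme; inhibitors block probe labeling so polarization falls and inhibition rises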
PAD4 confirm = confirmation of human PAD4 inhibitors; shares compounds with PAD4 inh; recombinant PAD4, RCA probe fluorescence polarization; inhibition, % at 6.36 µM; hit rate 28% among 1,200;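 active = mean inhibition across replicates above the hit cutoff set by the earlier primary screen, cut at about 15% in these data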;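 note: inhibitors block active-site labeling by the probe so polarization falls; 0% = PAD4 with probe and DMSO and 100% = probe without PAD4 enzyme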
* marks the source's active call; other numbers are inactive results; / = no result shown. An excerpt weighted towards active compounds, which were near 2.3% of everything screened.

SMILES | GSTO1 inh | PAD4 inh | Fam108B counter | pPAFAH FP inh | PME-1 inh | PAD4 confirm
O=c1c2ccccc2[se]n1-c1ccccc1 | -20.0 | 74.8* | -4.9 | 4.3 | 1.6 | 79.7*
CCn1c(=O)cc(SCC(=O)N2CCC3(CC2)OCCO3)c2ccccc21 | 1.4 | -13.9 | 5.9 | 3.9 | 0.8 | /
O=c1cc(C2CCNCC2)[nH][nH]1 | 19.2 | 36.9* | 1.6 | 3.4 | -8.4 | -1.2
C#C[C@]1(O)CC[C@H]2[C@@H]3CCC4=Cc5nc6nc7ccccc7n6cc5C[C@]4(C)[C@H]3CC[C@@]21C | -8.4 | 18.5* | -18.6 | -3.1 | -19.0 | 8.9
COC(=O)C1=C(c2cccc(OC)c2OC)C[C@@H]2CC[C@H]1N2C(=O)NCc1ccc(F)cc1 | 6.9 | 28.3* | 4.8 | 5.5 | 0.8 | 4.5
Cc1nc2cc([N+](=O)[O-])ccc2c(=O)n1-c1cccc(Br)c1 | -0.7 | -0.2 | 0.8 | 9.8 | 2.1 | /
O=c1c2ccccc2nc(-c2ccccc2)n1-c1cccnc1 | -1.2 | -2.3 | 7.0 | 2.7 | -2.5 | /
O=C1CC(c2cccnc2)=NN1c1ccccc1 | 30.8 | 52.4* | 6.7 | 1.8 | -3.7 | 1.7
CCC(C)n1c(O)c(C=Nc2cccc(C(F)(F)F)c2)c(=O)[nH]c1=S (stereo not given) | -8.2 | 21.6* | -7.5 | -5.4 | -21.9 | 0.0
COC(=O)C1=C(c2cccc(OC)c2OC)C[C@@H]2CC[C@H]1N2C(=O)NCc1ccccc1 | 2.5 | 1.5 | 1.9 | 2.8 | 5.1 | /
COc1ccc(C(=O)Oc2cccc3cccnc23)cc1S(=O)(=O)N1CCOCC1 | 15.9 | -1.2 | 0.4 | 2.1 | -0.5 | /
COCCNC(=O)c1c(NC(=O)c2ccc(Br)o2)n(Cc2ccccc2)c2nc3ccccc3nc12 | 77.4* | 53.9* | 10.0 | -2.5 | 18.9 | -9.6
Nc1ccccc1C(=O)OCc1ccc([N+](=O)[O-])cc1 | -2.7 | -2.7 | 7.2 | 1.9 | 3.6 | /
